Shown are actives, neighbours in structure and some others; about 0.9% of the full set was active somewhere.
Calb FLC: C. albicans growth modulation with fluconazole; C. albicans CaCi-2 (fluconazole-resistant clinical isolate) + fluconazole, Alamar Blue growth, 48 h; growth inhibition, % (concentration not given with the values); 300,000 tested, 0.57% active; AID 1979;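 active = growth inhibition above about 58% in most replicates, limit read from the data, passing the limit was not always enough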;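 also: all wells also contain fluconazole at 8 µg/ml as a sub-toxic cotreatment; 0% = median of DMSO wells and 100% = median of geldanamycin control wells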
phage Ecoli inh: E. coli growth loss with phage present | 360,000 tested, 0.26% active | growth absorbance | AID 651602 | inhibition, % at 11.9 µM; in the data active = inhibition above about 11%
Tat transport: E. coli Tat transport inhibition; E. coli MC4100 TorA-mCherry Tat export, fluorescence; inhibition, % at 10 µM; 340,000 tested, 0.036% active; AID 488895;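 active = mean replicate inhibition at least 50% and at least half of replicates individually reaching 50%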;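 also: exported cargo escapes ClpAP degradation while cytoplasmic cargo is degraded and loses fluorescence; 0% = median of neutral control wells and 100% = median of NaSCN control wells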
E coli growth-1: inhibitors of Escherichia coli growth | 330,000 tested, 0.21% active | OD600 absorbance (concentration not given with the values) | OD600, 23 h; hits give low values;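 active = OD600 absorbance below the run mean of sample wells minus 3.6 SD, in any replicate, cut at about 0.56 in these data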
AddAB inh: less growth of phage-infected E. coli with AddAB; E. coli expressing H. pylori AddAB, absorbance growth; AID 435030; 330,000 tested, 0.29% active; inhibition, % at 11.9 µM; in the data active = inhibition above about 12%;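 also: 0% = vehicle wells of infected cells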
E coli growth-2: counter-screen for AddAB inhibitors: E. coli growth inhibition; E. coli V3065 growth, OD600 absorbance, 18 h; inhibition, % at 11.9 µM; 330,000 tested, 0.27% active; AID 449728;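 active = inhibition above the campaign's mean inhibition across all tested compounds plus 3 SD, cut at about 9.9% in these data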;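 also: uninfected addAB+ strain grown without phage in ampicillin broth; 0% = DMSO wells and 100% = ciprofloxacin 0.95 µg/ml wells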
Numbers without * were called inactive; ? = inconclusive; · = not tested or not shown.

SMILES	Calb FLC	phage Ecoli inh	Tat transport	E coli growth-1	AddAB inh	E coli growth-2
O=C(NN=Cc1ccco1)c1cc(-c2ccncc2)nc2ccccc12	·	·	·	0.7	·	·
C[C@@H]1CC[C@H](O)C=CC(=O)O[C@H](C)CC[C@H](O)C=CC(=O)O1	·	·	·	0.747	·	·
COC(=O)c1c(C)n(-c2ccccc2)c2ccc(O)cc12	91.9*	0.5	0.6	0.679	1.2	0.6
Cc1cc2ccccn2c1C(=O)c1cccc([N+](=O)[O-])c1	39.5	2.1	-3.8	0.743	0.7	0.6
CCCCCCCCCC(=O)N1CCN(c2cc3c(cc2F)c(=O)c(C(=O)O)cn3CC)CC1	0.3	0.7	0.4	0.562	-0.4	1.4
Cc1c(Cl)cnn1CC(=O)NC1C(=O)N2C(C(=O)O)=C(CSc3nnnn3C)CSC12 (stereo not drawn)	22.1	7.6	-0.1	0.074*	-1.9	-1.9
CC(C)c1ccc(C=NNC(=O)c2nnn(-c3nonc3N)c2CN(C)C2CCCCC2)cc1	·	·	·	0.696	·	·
O=C(Oc1c(CN2CCOCC2)cc(Cl)c2cccnc12)c1ccccc1Cl	100.0*	-1.5	1.3	0.66	-3.2	-6.6
O=C(Nc1ccc(N2CCCC2)c(Cl)c1)c1ccc([N+](=O)[O-])o1	·	8.1	-21.8	0.621	·	·
COc1cccc(C=NNc2ncnc(Cl)c2N)c1O	·	·	·	0.175*	·	·
CN1C(=O)C(N=Nc2ccc([N+](=O)[O-])cc2)SC1=S (stereo not drawn)	·	-3.1	6.3	0.449*	·	·
CCC(C)c1ccc(O)c(NC(=S)NC(=O)c2cccnc2)c1 (stereo not drawn)	81.8*	-1.7	3.8	0.63	-4.8	-6.3
Cc1ccc(NS(=O)(=O)c2ccc(CCC(=O)NCCO)cc2)cc1	112.5*	2.8	-0.3	0.673	0.5	0.4
CC(=O)c1ccc(NC(=S)N2CCN(C(=S)Nc3ccc(C(C)=O)cc3)C(C)C2)cc1 (stereo not drawn)	-21.6	2.5	9.4	0.709	-0.8	-3.1
CC(=NN)c1c(-c2ccccc2)c2cc(C)ccc2[nH]c1=O	·	·	·	0.688	·	·
O=C(NCC1CCCO1)C(c1ccc(F)cc1)N(Cc1ccc(F)cc1)C(=O)Cn1nnc(-c2cccs2)n1 (stereo not drawn)	103.7*	3.2	-5.8	0.731	1.6	-5.9
ON=Cc1ccc(-c2cc(Cl)ccc2Cl)o1	·	·	·	0.71	·	·
O=C(Nc1ccccc1F)c1ccc([N+](=O)[O-])s1	7.1	2.4	?	0.567	3.4	3.6
Cc1csc(N=Cc2ccc([N+](=O)[O-])o2)n1	·	12*	·	·	·	·
Cc1ccc(C2C3C(=O)N(c4ccccc4)C(=O)C3[C@]3(Cc4ccccc4)C(=O)N(CC4CC4)CC(=O)N23)o1 (stereo partly drawn)	·	·	·	0.69	·	·
O=C(NN=C/C=C/c1ccco1)c1cccs1	·	·	·	0.643	·	·
O=C(O)COc1ccccc1C(Nc1ccccn1)c1cc(Cl)c2cccnc2c1O (stereo not drawn)	-2.3	3.8	5.6	0.665	4.3	-0.2
O=C(/C=C/c1ccccc1)Nn1c(-c2cccs2)nc2ccccc2c1=O	94.8*	5.1	0.5	0.7	0.7	-0.9
COc1cccc(/C=N/Nc2nccnc2Cl)c1O	106.3*	1.0	1.7	·	·	·
CO[C@@]12[C@@H]3N[C@@H]3CN1C1=C(C(=O)C(N)=C(C)C1=O)[C@@H]2COC(N)=O	·	8.6	67.3*	·	·	·
SMILES	Calb FLC	phage Ecoli inh	Tat transport	E coli growth-1	AddAB inh	E coli growth-2
Clc1cc2cccnc2c2ccccc12	0.9	1.9	4.0	0.678	3.0	1.9
CCCCCc1ccc(OCCCC[n+]2ccc(C)cc2)c(CCCCC)c1	98.0*	2.1	19.1	0.557	-1.7	-2.7
C#CCOc1ccc(C=NO)cc1Cl	·	·	·	0.71	·	·
CN(C)c1ccc(/C=C/c2ccc3c4ccccc4ccc3[n+]2-c2ccccc2)cc1	·	17.5*	-335.3	0.241*	·	·
O=C(NN=C1CCSC1)c1cc(Cl)ccc1O	·	·	·	0.655	·	·
Cc1ccc2oc(-c3cccc(NC(=O)Cn4cnc5c(=O)n(C)c(=O)n(C)c54)c3)nc2c1	122.4*	·	·	0.636	0.0	-0.9
CNC(=O)N(O)C1N(N=Cc2ccc(SC)cc2)C(=S)SC1(C)C (stereo not drawn)	·	·	·	0.669	·	·
O=C(Nc1cccc(F)c1)c1ccc2ncsc2c1	111.0*	·	-5.8	0.601	4.0	0.9

Bioassay records from PubChem BioAssay.
